The test deals with PUM1 PUF domain R3-YFV (Homo sapiens, UniProt Q14671 828-1176, C935Y;R936F;Q939V). Nature of the test: yeast three-hybrid, YBZ-1, SC-Leu-His + 0.5 mM 3-AT, 4 days. To be noted: tags: N-Gal4 AD-HA kept; label: inside an RPR1-promoter hybrid RNA with tandem MS2 sites; ssRNA. The essentials: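 A centromeric plasmid in strain YBZ-1 co-expressed Pumilio-1 PUF domain libraries, randomized at the three base-contacting residues of each repeat, with matching RNA elements; the strain carries a LexA–MS2 coat fusion and a HIS3 reporter. After four days on SC-Leu (input) or SC-Leu-His + 0.5 mM 3-AT (selection), the repeat regions were PCR-amplified and Illumina-sequenced. The interaction score is the log change in variant frequency from input to selection, using log2 and a pseudocount of 1 where absent.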
PUM1 PUF domain R3-YFV, sequence (Q14671 828-1176 C935Y/R936F/Q939V): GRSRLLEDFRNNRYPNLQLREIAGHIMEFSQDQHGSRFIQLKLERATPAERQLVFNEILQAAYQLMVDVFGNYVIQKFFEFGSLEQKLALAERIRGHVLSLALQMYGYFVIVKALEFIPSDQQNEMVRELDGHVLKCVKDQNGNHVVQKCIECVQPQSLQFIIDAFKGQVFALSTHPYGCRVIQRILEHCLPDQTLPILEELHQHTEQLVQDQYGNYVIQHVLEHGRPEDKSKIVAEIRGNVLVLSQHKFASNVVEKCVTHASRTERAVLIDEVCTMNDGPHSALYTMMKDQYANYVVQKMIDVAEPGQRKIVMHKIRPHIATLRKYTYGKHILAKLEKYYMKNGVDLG
Regarding “GGCUAGAACUAGUGGAUCCCCCGGCGCCCGGCGGCUCGAGCCCGGGUAAGUGUAAUUAGUCUGCAUGCCGCCGGGCGCCAUGCCUGCAGGUCGACUCUAGAAAACAUG”, the binding signal is 0.45 log2 enrichment (interaction score).

As for “GGCUAGAACUAGUGGAUCCCCCGGCGCCCGGCGGCUCGAGCCCGGGUAAGUGUAAAUAGUCUGCAUGCCGCCGGGCGCCAUGCCUGCAGGUCGACUCUAGAAAACAUG”, the binding signal is 1.56 log2 enrichment (interaction score).

For the sequence “GGCUAGAACUAGUGGAUCCCCCGGCGCCCGGCGGCUCGAGCCCGGGUAAGUGUAAGUAGUCUGCAUGCCGCCGGGCGCCAUGCCUGCAGGUCGACUCUAGAAAACAUG”, the binding signal was 4.24 log2 enrichment (interaction score).

The values are drawn from PMC8384837, “Expanding the binding specificity for RNA recognition by a PUF domain”.
